The values that follow come from PubChem BioAssay (EPA / NIEHS).

Inconclusive results are not listed. Calls of active or inactive are those of the source. The calls were made as follows: active = hit-call score of the fitted dose curve at least 0.9, where 1 is the maximum; inconclusive = response in the unintended direction; inactive = score below 0.9.

human Phosphatase and Tensin Homolog (PTEN), PTEN (gene 5728), sequence (P60484 whole entry, looked up): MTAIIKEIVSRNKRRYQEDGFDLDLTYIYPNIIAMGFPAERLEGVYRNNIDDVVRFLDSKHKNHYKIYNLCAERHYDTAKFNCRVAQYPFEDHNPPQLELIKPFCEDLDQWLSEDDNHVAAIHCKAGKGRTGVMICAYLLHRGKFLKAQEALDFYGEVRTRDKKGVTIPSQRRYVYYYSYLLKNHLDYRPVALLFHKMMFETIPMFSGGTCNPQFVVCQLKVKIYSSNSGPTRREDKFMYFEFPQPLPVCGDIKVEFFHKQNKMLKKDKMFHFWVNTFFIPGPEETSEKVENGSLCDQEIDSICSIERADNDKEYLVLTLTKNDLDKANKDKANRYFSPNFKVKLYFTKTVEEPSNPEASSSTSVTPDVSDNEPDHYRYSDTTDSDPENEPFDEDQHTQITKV
human Phosphoinositide 3-kinase alpha (PI3Ka), PIK3CA (gene 5290), sequence (P42336 whole entry, looked up): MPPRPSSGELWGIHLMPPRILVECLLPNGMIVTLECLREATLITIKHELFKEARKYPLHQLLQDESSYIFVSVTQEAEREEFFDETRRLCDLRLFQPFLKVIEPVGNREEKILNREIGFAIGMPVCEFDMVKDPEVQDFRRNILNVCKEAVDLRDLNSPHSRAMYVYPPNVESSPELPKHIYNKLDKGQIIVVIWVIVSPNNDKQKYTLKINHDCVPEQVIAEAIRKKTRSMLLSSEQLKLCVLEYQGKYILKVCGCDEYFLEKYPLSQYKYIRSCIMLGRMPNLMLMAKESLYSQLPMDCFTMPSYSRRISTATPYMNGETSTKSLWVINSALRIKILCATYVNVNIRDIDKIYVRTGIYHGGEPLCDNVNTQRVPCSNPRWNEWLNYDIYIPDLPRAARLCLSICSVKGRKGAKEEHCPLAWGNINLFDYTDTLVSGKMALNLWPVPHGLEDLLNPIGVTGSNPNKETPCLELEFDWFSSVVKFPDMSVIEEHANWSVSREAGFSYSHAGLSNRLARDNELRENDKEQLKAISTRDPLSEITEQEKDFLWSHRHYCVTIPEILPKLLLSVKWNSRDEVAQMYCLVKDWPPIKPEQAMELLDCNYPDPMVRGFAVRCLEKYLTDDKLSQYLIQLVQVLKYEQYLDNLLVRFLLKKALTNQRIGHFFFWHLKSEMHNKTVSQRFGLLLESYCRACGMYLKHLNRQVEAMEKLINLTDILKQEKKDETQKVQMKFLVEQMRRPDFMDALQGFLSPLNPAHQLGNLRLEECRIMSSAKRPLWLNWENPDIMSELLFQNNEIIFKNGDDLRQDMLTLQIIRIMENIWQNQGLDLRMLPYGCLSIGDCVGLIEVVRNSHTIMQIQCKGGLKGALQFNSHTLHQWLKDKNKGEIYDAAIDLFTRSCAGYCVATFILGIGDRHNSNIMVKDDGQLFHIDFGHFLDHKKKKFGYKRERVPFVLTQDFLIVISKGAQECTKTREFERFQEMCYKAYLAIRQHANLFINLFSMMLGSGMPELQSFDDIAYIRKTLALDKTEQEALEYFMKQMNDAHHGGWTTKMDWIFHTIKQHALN

In the first test the target is human Phosphoinositide 3-kinase alpha (PI3Ka), PIK3CA (gene 5290) (UniProt P42336). In words: NVS_ENZ_hPI3Ka: NovaScreen (NVS) Enzymatic Assay for human Phosphoinositide 3-kinase alpha (PI3Ka) (AID 2283196). The method, boiled down:
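Fluorescence/mobility-shift readout of substrate conversion by recombinant enzyme, 1 h post-dosing. Primary screen in duplicate at 25 uM; actives (e.g. ≥30% inhibition) retested in singleton concentration-response, top concentration 50 uM.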
As for `Nc1ccc(-c2ccc(N)c(Cl)c2)cc1Cl`, the outcome was inactive.
The same measure, in the same setting: the result for `CCNc1nc(NC(C)(C)C)nc(SC)n1` reads “inactive”.
On the same count and under the same terms, the result for `Cc1ccccc1N` reads “inactive”; that for `CC(C)C1CCC(Cc2ccc(Cl)cc2)C1(O)Cn1cncn1` (centres undefined), “inactive”; that for `C(=NC1CCCCC1)=NC1CCCCC1`, “inactive”.
Still for that read-out and setting: with `COP(=S)(OC)Oc1c(Cl)cc(C)cc1Cl` the entry was “inactive”; with `O=[N+]([O-])c1ccc2c3c(cccc13)CC2`, “inactive”.
`ClCCBr`: the AC50 is 383 nM (active).
With `COP(=S)(OC)Oc1cc(Cl)c(Cl)cc1Cl`, the outcome was inactive.

A further test deals with human Phosphatase and Tensin Homolog (PTEN), PTEN (gene 5728) (UniProt P60484). Nature of the test: NVS_ENZ_hPTEN: NovaScreen (NVS) Enzymatic Assay for human Phosphatase and Tensin Homolog (PTEN) (AID 2283203). The gist of the method:
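Loss of fluorescent product signal after mobility-shift separation reports PTEN activity, recombinant human enzyme, 1 h after compound addition. Single 25 uM duplicate screen, then concentration-response on actives; DMSO baseline.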
For `COC[C@H](C)N(C(=O)CCl)c1c(C)csc1C`, the outcome was inactive.
As for `CN(CCCC(=O)c1cccnc1)N=O`, the AC50 was 2.29 nM (active).
Still for that read-out and setting: the result for `O=C(c1ccccc1)C(Cl)Cl` reads 14100 nM (active).
On to `COP(=S)(OC)Oc1cc(Cl)c(Cl)cc1Cl`, for which the result was inactive.
With `N#CCc1ccc(Cl)cc1`, the AC50 is 1320 nM (active).

A word on the AC50: it is the concentration at which the activity in the assay is half-maximal.
